Laboratory results published in PubChem BioAssay AID1671190 (National Center for Advancing Translational Sciences (NCATS), 2021).
About 6,100 (1.1%) of roughly 580,000 compounds were called active. Not shown: some 15% with an inconclusive outcome. Calls come from the whole dose curve; as a rule, active = well fitted inhibition curve with a large enough effect; inconclusive = small, poorly fitted or top-dose-only effect, or another doubt; inactive = no such curve, though single readings can be large or run the other way. The entries come from a sample that favours actives as a whole. Entries that show only a call come without a potency.

The compounds below were run against Polyunsaturated fatty acid lipoxygenase ALOX12 (Homo sapiens) (UniProt P18054) (assay: Primary qHTS assay for inhibitors of human arachidonate 12S-lipoxygenase (ALOX12): Round 2). Conditions: purified 12hLO, xylenol orange hydroperoxide absorbance; series mostly up to 108 µM.
Polyunsaturated fatty acid lipoxygenase ALOX12 (Homo sapiens), sequence (P18054 whole entry, looked up): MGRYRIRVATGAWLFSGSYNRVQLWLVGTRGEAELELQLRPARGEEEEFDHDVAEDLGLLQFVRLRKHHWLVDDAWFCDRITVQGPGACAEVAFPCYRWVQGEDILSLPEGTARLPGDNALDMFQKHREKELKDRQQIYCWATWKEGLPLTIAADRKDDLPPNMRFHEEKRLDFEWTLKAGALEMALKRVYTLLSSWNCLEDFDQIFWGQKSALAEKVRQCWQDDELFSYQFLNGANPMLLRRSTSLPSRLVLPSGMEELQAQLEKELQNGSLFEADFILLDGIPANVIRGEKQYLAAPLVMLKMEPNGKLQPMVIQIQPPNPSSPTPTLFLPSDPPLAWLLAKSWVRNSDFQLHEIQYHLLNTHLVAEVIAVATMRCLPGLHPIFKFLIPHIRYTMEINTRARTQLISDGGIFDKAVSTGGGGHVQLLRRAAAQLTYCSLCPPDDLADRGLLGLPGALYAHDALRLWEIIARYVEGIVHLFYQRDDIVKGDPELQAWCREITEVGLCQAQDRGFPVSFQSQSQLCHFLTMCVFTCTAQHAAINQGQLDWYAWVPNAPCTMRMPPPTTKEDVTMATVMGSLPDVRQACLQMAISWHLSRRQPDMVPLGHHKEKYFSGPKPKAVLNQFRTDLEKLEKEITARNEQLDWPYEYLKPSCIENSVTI
Summary of the method: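 Hydroperoxide product was detected by ferrous iron/xylenol orange as the 573 to 405 nm absorbance ratio. Arachidonic acid at 40 uM (final) was turned over for 30 min at room temperature by 150 nM human 12hLO, pH 7.0 Hepes buffer, after 15 min compound preincubation.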
Potency is the fitted concentration of half-maximal effect.

Row | Compound | Potency | activity change, negative = inhibition
1 | Cc1cccc(NC2=NC(c3cccnc3)n3c(nc(C)cc3=O)N2)c1 (centres undefined) | inactive | 
2 | CCOc1ccc(NC(=O)c2ccc(Cl)cc2)c2cccnc12 | inactive | 
3 | Cc1cc2nc(/C(C#N)=C\c3ccc(OCc4ccc(F)cc4)cc3)[nH]c2cc1C | inactive | 
4 | Cc1cccc(C)c1NC(=O)C(c1ccc(C(F)(F)F)cc1)n1c(=O)c(-c2ccco2)nc2ccccc21 (centres undefined) | 14.1 µM (active) | 
5 | O=C(N/N=C/C=C/c1ccccc1)C1CC1(c1ccccc1)c1ccccc1 (centres undefined) | inactive | 
6 | CC(=O)N1CCC(C(=O)N(C)CC(=O)Nc2ccccc2C(F)(F)F)CC1 | inactive | 
7 | CC1CCCCN1C(=O)Cn1c(=O)oc2cc(S(=O)(=O)N3CCCCC3)ccc21 (centres undefined) | inactive | 
8 | CN(C(=O)CN1CCN(c2cc(-c3ccc(OCc4ccccc4)cc3)ncn2)CC1)c1ccccc1 | 10 µM (active) | 
9 | CCS(=O)(=O)N(C)CCCNC(=O)c1cn(C)c2ccccc12 | inactive | 
10 | C/C=C/C=C/C(=O)NCc1cccs1 | inactive | 
11 | O=C(NN=CC=Cc1ccccc1)C(O)C(O)C(=O)NN=CC=Cc1ccccc1 (centres undefined) | inactive | 
12 | CCc1nnc(NS(=O)(=O)c2ccc(NC(=S)NC(=O)c3cccs3)cc2)s1 | 22.4 µM (active) | 
13 | c1ccc(CNc2ncncc2-c2cccnc2)cc1 | 39.8 µM (active) | 
14 | O=[N+]([O-])c1ccc(Oc2ccc3ccncc3c2)cc1C(F)(F)F | inactive | 
15 | O=C1C=C(c2cccc(Cl)c2O)C[C@@H](c2ccc(F)cc2)C1 | inactive | 
16 | Cc1cccc(NC(=S)N2CCC(O)CC2)c1C | inactive | 
17 | Cn1c(C(=O)NCCNC(=O)c2cccc(F)c2)cc2ccccc21 | inactive | 
18 | COCC1CN(C(C)=O)CC12CCN(C(=O)c1n[nH]c(=O)c3ccccc13)CC2 (centres undefined) | inactive | 
19 | Cc1nc(-c2ccc(OC(F)(F)F)cc2)sc1C(=O)N1CCCC1 | inactive | 
20 | CCc1cccc2c(C(=O)CSc3nnnn3C3CC3)c[nH]c12 | inactive | 
21 | CCOC(=O)CSc1nnc(NC(=O)C2CC(=O)N(c3ccc(F)cc3)C2)s1 (centres undefined) | 39.8 µM (active) | 
22 | O=C(O)/C=C/c1ccc(Cl)cc1Cl | inactive | 

Row | Compound | Potency | activity change, negative = inhibition
23 | CCOc1ccc(Cl)cc1-c1cc(C(=O)NCc2cccs2)[nH]n1 | inactive | 
24 | COC(=O)c1ccc(/C=C2\Oc3cc(OS(C)(=O)=O)cc(C)c3C2=O)cc1 | inactive | 
25 | CNC(=O)c1nn(CC(=O)NC(C)c2ccccc2)c(=O)c2ccccc12 (centres undefined) | inactive | 
26 | CN(Cc1ccon1)C(=O)c1coc(COc2ccc(F)cc2Cl)n1 | inactive | 
27 | N#CC1(NC(=O)COC(=O)Cc2n[nH]c(=O)c3ccccc23)CCCCC1 | inactive | 
28 | COc1ccc(OC)c(NC(=O)/C=C/c2ccc(C)o2)c1 | inactive | 
29 | CCOC(=O)Cn1c2c(c(-c3ccccc3OC)cc1=O)CCCC2 | inactive | 
30 | CCOC(=O)CSc1ncn(-c2nc(NC(C)(C)C)nc(N(C)C)n2)n1 | inactive | 
31 | O=C(NCCCNC(=O)c1nc2ccccc2c(=O)[nH]1)c1cccnc1 | inactive | 
32 | COc1cc(=O)n(-c2ccc(C)cc2)nc1C(=O)Nc1cccc(Cl)c1C | inactive | 
33 | CCOC(=O)c1c(S(=O)(=O)N2CCCC(C(=O)NCc3cccc(C)c3)C2)c(C)n(C)c1C (centres undefined) | inactive | 
34 | CC(C)Cn1nc(C(=O)Nc2ccc3nc(N4CCOCC4)sc3c2)c2ccccc2c1=O | inactive | 
35 | Cc1c(Cl)cccc1NC(=O)COC(=O)c1nn(C)c(=O)c2ccccc12 | inactive | 
36 | Cc1cc(O)c(NC(=O)c2ccc(C)c([N+](=O)[O-])c2)cc1C | inactive | 
37 | Cc1cc(C)cc(NC(=O)COc2ncnc3ccccc23)c1 | inactive | 
38 | Cc1ccc(C2(C(=O)N3C[C@@H](CN4CCCCC4)[C@@H](CO)C3)CC2)cc1 | inactive | 
39 | CCOC(=O)CN1C(=O)C(O)(CC(=O)c2cccnc2)c2ccccc21 (centres undefined) | inactive | 
40 | Cc1ccc2nc(N3C(=O)C(O)=C(C(=O)c4ccco4)C3c3cccc(O)c3)sc2c1 (centres undefined) | 25.1 µM (active) | 
41 | CCCNC(=O)c1cn(-c2ccccc2)nc1-c1cccnc1 | inactive | 
42 | O=C(Nc1cccc2cccnc12)C1=C(c2ccccc2)S(=O)(=O)CCO1 | inactive | 
43 | Cc1cccc(-c2cc(C(=O)NCC3CCCO3)c3ccccc3n2)c1 (centres undefined) | inactive | 
44 | O=C(CCc1ncc(-c2ccccc2)o1)Nc1nc2ccccc2s1 | inactive | 

Row | Compound | Potency | activity change, negative = inhibition
45 | S=C(NCCCc1cnc[nH]1)NCCCN(Cc1ccc(Cl)c(Cl)c1)c1ccc(Br)cn1 | 22.4 µM (active) | 
46 | CCCCc1ccc(NC(=O)c2cc3c(s2)CCCC3)cc1 | inactive | 
47 | COc1ccc(NC2CC(=O)N(C)C2=O)cc1 (centres undefined) | inactive | 
48 | CCOC(=O)C[C@H]1c2ccc(C(F)(F)F)cc2S(=O)(=O)N1c1ccccc1 | inactive | 
49 | O=C1CCN(C(=O)C2CCN(C(=O)C3COc4ccccc4O3)CC2)CCCCCCN1 (centres undefined) | inactive | 
50 | Cc1cc(S(=O)(=O)N2CCCC2c2nnc3ccccn23)ccc1Br (centres undefined) | inactive | 
51 | COC(=O)C1=C(C)N(Cc2ccccc2C(F)(F)F)C(=NCC2CC2)NC1c1cccc(Cl)c1 (centres undefined) | inactive | 
52 | CCOC(=O)N1CCN(C(=O)c2ccc(N3C(=O)CCS3(=O)=O)cc2)CC1 | inactive | 
53 | N#C/C(=C/c1ccco1)c1nc2ccccc2[nH]1 | 39.8 µM (active) | 
54 | CC(=O)c1c(N2CCOCC2)nc(=S)n(-c2cc(C)ccc2C)c1C | inactive | 
55 | CC(C)Cn1cnc2c1c(=O)n(CC(=O)OCc1ccc(F)cc1)c(=O)n2Cc1ccccc1 | inactive | 
56 | CC(C)C(=O)N/N=C/c1ccc(Cl)cc1 | inactive | 
57 | CCC1(C)Cc2c(sc3[nH]c(=S)n(Cc4ccccc4)c(=O)c23)CO1 (centres undefined) | 28.2 µM (active) | 
58 | O=C(Cn1c(=O)n(CCc2ccccc2)c(=O)c2sccc21)c1ccc(Cl)cc1 | 22.4 µM (active) | 
59 | CCN(C1CCCCC1)S(=O)(=O)c1ccc(C(=O)Nc2ccc(Cl)c3ncsc23)cc1 | inactive | 
60 | CC(C)CNC(=O)NC1=C(C#N)C(C)(C)Cc2ccccc21 | inactive | 
61 | N#Cc1ccccc1S(=O)(=O)N1CCN(C(=O)c2cc(-c3ccccc3)nn2-c2ccccc2)CC1 | inactive | 
62 | O=C(NC1CCc2ccccc21)c1cc(COc2ccc3c(c2)OCO3)[nH]n1 (centres undefined) | inactive | 
63 | COc1cc(C2C(C(=O)c3sc(C)nc3C)=C(O)C(=O)N2CCN(C)C)cc(OC)c1OC (centres undefined) | inactive | 
64 | N#Cc1ccc(CN2C[C@@H]3C[C@H]2C(=O)Nc2ccccc2O3)cc1 |  | 11.6% [at 176 µM] (inactive)
